Compounds with a hit are over-represented: about 1.9% of the library has one in this group of screens.
BAP1 block = human BAP1 deubiquitinase inhibition; recombinant BAP1, Ub-AMC hydrolysis fluorescence kinetic; hits give low values; activity remaining (% of control), % at 20 µM; 72,000 compounds, 0.48% hits;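 active = activity remaining at or below 50% of control, provided the compound also passes the data quality filters; inactive = the rest, including low values that fail the filters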;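 note: 100% = DMSO wells rate and 0% = substrate alone blank rate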
Hsp90 inh = displaces geldanamycin probe from tumor Hsp90 | inhibition, % at 30 µM | 64,000 compounds, 0.35% hits | NCI-N417 lysate Hsp90, Cy3B-geldanamycin FP displacement | P07900;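 active = inhibition above 50%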;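 note: 0% = tracer plus lysate wells and 100% = tracer alone without lysate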
TNAP act DEA = activates human TNAP at intermediate phosphate acceptor concentration; P05186; purified TNAP, CDP-star luminescence, 100 mM DEA, 30 min; hits give high values; scale: 0 levamisole-inhibited, 1 vehicle-only enzyme; activation factor at 20 µM; 64,000 tested, under 10 active; AID 813;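 active = activation factor of at least 2 at 20 µM, relative to controls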
S1P1 ag-PAM = S1P1 (human) agonism or agonism potentiation | 56,000 compounds, 0.57% hits | S1P1 CRE-bla cells, forskolin, beta-lactamase FRET, potentiator mode; S1P1 agonist co-added at EC20, 2 nM; 100% = saturating reference agonist, 0% = basal | activation, % at 9.5 µM | P21453;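 active = activation above a cutoff set at the mean activation of all tested compounds plus 3 SD, cut at about 54% in these data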;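 note: forskolin at 4 µM as EC80 and the EC20 agonist is SEW2871; 100% = SEW2871 at its EC100 plus forskolin at EC80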
Target sequence (P21453 whole entry, looked up): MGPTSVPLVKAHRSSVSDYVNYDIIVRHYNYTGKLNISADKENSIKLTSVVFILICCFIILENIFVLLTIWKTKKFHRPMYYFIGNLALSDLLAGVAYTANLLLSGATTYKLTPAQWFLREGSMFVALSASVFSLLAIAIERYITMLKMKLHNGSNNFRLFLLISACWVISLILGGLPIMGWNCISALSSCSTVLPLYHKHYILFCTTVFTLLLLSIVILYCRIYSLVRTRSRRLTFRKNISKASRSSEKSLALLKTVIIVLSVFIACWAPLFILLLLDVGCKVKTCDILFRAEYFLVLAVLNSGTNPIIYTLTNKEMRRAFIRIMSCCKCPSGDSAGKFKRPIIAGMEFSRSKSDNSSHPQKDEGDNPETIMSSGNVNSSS
Her2 expr inh = inhibitors of human Her2 kinase expression | P04626 | SKBR-3 HER2 protein level, AlphaScreen, 18-24 h; hits give low values | HER2 level % of control, % at 10 µM | 65,000 compounds, 0.69% hits | AID 645;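 active = HER2 level under 5% of the carrier-only control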;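 note: 100% = DMSO carrier and 0% = 500 nM PU-H71 HSP90 inhibitor; lower value means stronger loss of Her2 protein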
SKBR3 24h inh = SK-BR-3 proliferation inhibitors; 41,000 compounds, 0.47% hits; SK-BR-3 viability, CellTiter-Glo ATP luminescence, 24 h; hits give low values; viability, % at 10 µM; AID 847;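 active = viability at or below the median of all test compounds minus 3 SD, in both replicates if run twice, cut at about 45% in these data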;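 note: 100% = median untreated cell wells and 0% = median positive control drug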
Numbers without * were called inactive; x = not tested or not shown.

SMILES	BAP1 block	Hsp90 inh	TNAP act DEA	S1P1 ag-PAM	Her2 expr inh	SKBR3 24h inh
CCCCCCNC(=O)C(C#N)c1nc2ccccc2nc1N1CCOCC1 (stereo unspecified)	99	-3	0.9	-4	100	107
Cc1cc(C(=O)CSc2nc3ccccc3c(=O)n2C)c(C)n1Cc1ccc2c(c1)OCO2	x	-4	1	62*	99	x
CC(C)n1c(SCc2ccc(Cl)cc2)nc2c1c(=O)[nH]c(=O)n2C	89	-1	0.9	-49	-55*	76
COc1ccc(-c2csc3nc(C)n(-n4cccc4)c(=O)c23)cc1OC	97	-22	1	-6	83	76
CN1CCc2c(cc(O)c(O)c2Cl)C(c2cccc(Cl)c2)C1 (stereo unspecified)	92	81*	x	x	x	x
Cc1ccc(NCN2C(=O)C3C4C=CC(C4)C3C2=O)cc1 (stereo unspecified)	87	-3	0.9	-7	86	x
CCCc1cc(=O)[nH]c(SCC(=O)c2c(N)n(C)c(=O)n(C)c2=O)n1	x	x	0.9	x	81	34*
COc1cccc(C(=O)Nc2c(C(N)=O)oc3ccccc23)c1	94	-2	0.9	15	38	x
COc1ccccc1-n1c(SCC(=O)NC(C)(C)C)nc(O)cc1=O	88	-7	0.9	-5	-39*	105
Cc1ccccc1Nc1cc2ccccc2c(=O)[nH]1	72	79*	1	-35	15	78
O=C(CCN1C(=O)c2cccnc2C1=O)NC1CCCCCC1	119	3	1	3	-17*	80
Cc1c(C(=O)N2CCc3ccccc3C2)sc2nc(-c3ccccc3)cn12	61	-3	x	-12	83	x
Cc1cc(-n2c(C)cc(C(=O)CSc3nnnn3-c3ccc(Cl)cc3)c2C)no1	57	-2	0.9	-22	-7.5*	x
CCOC(=O)c1cnc(-n2nc(C)cc2C)nc1NC1CCCCC1	74	-1	0.9	110*	16	106
O=C(CSc1nnc(COc2ccccc2)o1)N1CCN(c2ccccc2)CC1	218	-2	x	-29	92	84
Cc1ccc(C(CC(=O)c2ccco2)SCCO)cc1 (stereo unspecified)	101	3	0.9	5	-1.4*	101
COc1ccc(-n2c(C)c(C(C)=O)c3cc(O)ccc32)cc1	73	1	0.9	76*	134	133
CCC(C)c1ccc2oc(-c3ccc(NC(=O)c4ncn[nH]4)cc3)nc2c1 (stereo unspecified)	73	-2	0.9	98*	94	93
CCOc1ccc(C(=O)Nc2c(C(N)=O)oc3ccccc23)cc1	89	5	x	54*	79	95
CCc1nc(N2CCCCC2C)c2oc3ccccc3c2n1 (stereo unspecified)	75	-1	0.9	-11	55	96
CCOC(=O)NC1(Nc2ccc(Cl)cn2)Oc2ccccc2O1	143	50*	1	25	89	x
CCCCN1CC(COc2ccccc2)OC1=O (stereo unspecified)	107	-2	0.9	-36	117	80
CCOC(=O)C(NC(C)=O)(N1CCc2ccccc2C1)C(F)(F)F (stereo unspecified)	104	0	1	-10	-18*	87
CN1CCc2cc(Cl)c(O)cc2[C@@H](c2ccccc2)C1	87	0	x	x	x	x
O=C(NCc1ccc(F)cc1)N[C@@H](Cc1ccccc1)C(=O)O	100	0	0.9	6	118	100
SMILES	BAP1 block	Hsp90 inh	TNAP act DEA	S1P1 ag-PAM	Her2 expr inh	SKBR3 24h inh
COc1cc(C2c3c(oc4c(C)cc(C)cc4c3=O)C(=O)N2Cc2cccnc2)ccc1O (stereo unspecified)	96	5	0.9	-28	80	35*
CC(=O)c1sc2nc(-c3cccs3)cc(C(F)(F)F)c2c1N	136	-3	0.9	36	-2.8*	108
c1ccc(N2CCN(Cc3ccnc4ccccc34)CC2)cc1	96	-4	0.8	78*	103	x
C=C(C)COc1ccc2c(C)c(C)c(=O)oc2c1OCC(=C)C	156	2	0.9	x	51	x
O=C(CSc1oc(-c2ccc(F)cc2)nc1S(=O)(=O)c1ccccc1)NCC1CCCO1 (stereo unspecified)	x	x	0.9	x	109	92
COc1ccc(NC(=O)CN(c2ccc(C)cc2)S(C)(=O)=O)c(OC)c1	92	2	0.9	-13	85	x
